# Experimental data published in ChEMBL document CHEMBL4513216, “Probing the Open Global Health Chemical Diversity Library for Multistage-Active Starting Points for Next-Generation Antimalarials” (ACS Infect Dis, 2020).
# The whole screen tested about 69,000 compounds, of which about 8,600 (12%) showed an effect of 50% or more. Only a selection was taken, and strong results are over-represented in it overall.
# Tested on: Plasmodium berghei
# Test: Screen against P. berghei liver stage (PbLuc), transformed with Luciferase, at 10uM
# Format: functional, HepG2
# Conditions: tested at 10 uM
row,SMILES,INHIBITION [%]
1,CCCn1[nH]c(CNc2cccc(Cl)c2)nc1=O,46.4
2,COc1coc(CN2CCCC3(CCC(=O)N(CC4CC4)C3)C2)cc1=O (centres undefined),33.2
3,O=C(c1ccccc1)N1C[C@@H]2CCCO[C@@H]2[C@H](N2CCCC2)C1,52.6
4,CCN1CC2(CC1=O)CN(C(=O)NC(C)C)CCN(S(C)(=O)=O)C2 (centres undefined),21.6
5,O=C(O)CCNC(=O)Cc1csc(-c2cccc(Cl)c2)n1,25.1
6,CC(C)Nc1ncnc2c1CCN(C(=O)N1CCOCC1)CC2,75.4
7,COC(=O)c1ccc(S(=O)(=O)N2CCCn3ncnc32)s1,3.84
8,CN(C)CC1CSCCCN1C(=O)c1ccsc1 (centres undefined),-26.3
9,CCn1cc(NS(=O)(=O)c2ccc(F)cc2)c(C(=O)NCC(C)C)n1,22
10,CN(C)CCN1CCCC12CCN(C(=O)c1cccn1C)CC2,20.5
11,COC(=O)c1ccc(NC(=O)CCc2ccncc2)c(C)c1,50.1
12,CCc1cnc(CNC(=O)N2CCCC(c3ncc[nH]3)C2)s1 (centres undefined),40.6
13,CN(Cc1ccc2c(c1)OCCO2)Cc1nnnn1-c1ccccc1,51.2
14,COc1cccc(CNc2cnn(C)c(=O)c2Cl)c1,49.6
15,CN(Cc1cnn(C)c1)C1CCCN(Cc2noc(C3CC3)n2)C1 (centres undefined),14.9
16,CC(NC(=O)CNCCn1cccn1)c1ccc2c(c1)OCCO2 (centres undefined),24.8
17,CCc1nccn1CC(=O)N1CCN(C2CCc3ccccc3C2)CC1 (centres undefined),57.9
18,CN(Cc1ccc([S+](C)[O-])cc1)c1ccc(C(F)(F)F)cn1 (centres undefined),52.2
19,CCOc1ccc(CN(CCC#N)CCN2CCOCC2)cc1OC,55.4
20,COc1ncccc1C(=O)NCCn1cnc(C)cc1=O,-70.7
21,CC(C)c1nc2c(n1C)CCN(CC(=O)Nc1ccnn1C(C)C)C2,27.4
22,COCCN(C)C(C(=O)O)c1ccc(F)c(Cl)c1 (centres undefined),40.3
23,CCNC(=O)c1ccc(CNCc2c(C)nn(C)c2N(C)C)cc1,58.8

row,SMILES,INHIBITION [%]
1,O=C(Cc1ccsc1)N1CCOC(c2nc(-c3ncccn3)no2)C1 (centres undefined),21.9
2,COc1cc2c(cc1CNC(=O)C(C)n1ccnc1C(C)C)OCCO2 (centres undefined),42.3
3,CCN(CC)C1COc2c(cc(Br)c(C)c2Br)C1=O (centres undefined),5.56
4,COc1cccc(CNCc2nnc3n2CC(C(F)(F)F)CC3)c1 (centres undefined),45.1
5,O=C(Cn1ccnc1)N1C[C@@H]2CC[C@H](Oc3cccc(F)c3)[C@@H]2C1,1.5
6,CN(C)C(=O)NCc1nnc2n1CCN(Cc1cccs1)C2,27.7
7,NC(=O)CC1CC2(CCNCC2)c2cc(F)ccc21 (centres undefined),59.3
8,CCN1CCN(C)C(=O)C12CCN(Cc1csc(C)n1)CC2,-1.28
9,O=C(c1cn(CC(=O)N2CCc3[nH]cnc3C2)c2ccccc12)C1CC1,12.6
10,CCNC(=O)NC(=O)C(C)Nc1ccccc1OCCOC (centres undefined),29.8
11,COc1ccccc1CCN[C@@H]1c2ccccc2C2(CCNCC2)[C@H]1O,88
12,Cn1cnc(S(=O)(=O)NCCN2CCCCCC2)c1Cl,31.2
13,COCCCN1CC2(CCN(C(=O)Cc3csc(C)n3)CC2)CC1=O,-44.8
14,O=C(c1cncc(NCC2COc3ccccc3C2)n1)N1CCOCC1 (centres undefined),3.13
15,COc1ccc2c(ccn2CCC(=O)Nc2n[nH]c(C(C)C)n2)c1,-45.5
16,O=c1cc(CSc2nnc[nH]2)nc2sc3c(n12)CCCC3,16.5
17,Cn1ccnc1CN(CCCO)C1CCCc2ccccc21 (centres undefined),-26.8
18,COC(=O)N1CCC(CNC(=O)C2CC2)CC1,-10.8
19,Cn1ccnc1CN1CCCN(C(=O)c2ccc(O)nc2)CC1,-24.3
20,O=c1[nH]c2cn(-c3cccc(Cl)c3)c(=O)n2[nH]1,-14.9
21,Oc1cccc(CNC2CCN(CCc3ccncc3)CC2)c1,4.48
22,O=C(c1cccc(-c2ccc(F)cc2)c1)N1CCCC(O)(CO)CC1 (centres undefined),-122
23,Cc1ccc(CN2CCN(C(=O)c3ccc(Br)o3)CC2)cc1,92.8

row,SMILES,INHIBITION [%]
1,CN1CCN([C@H]2CCN(C(=O)c3nn(C)cc3Cl)C[C@H]2CCCO)CC1,8.7
2,N#Cc1cccnc1OC1CCNCC1,5.58
3,CC(C)(C)NC(=O)NCc1cnn2ccccc12,35.2
4,Cc1ncc(CNC(=O)NC2CCN(C3CCCC3)CC2)s1,-53.6
5,c1cc(CN2CCOC[C@H]2c2nc(-c3ccncc3)c[nH]2)ccn1,-7.59
6,Cc1cc(C(=O)N2C[C@H](c3ccccc3)[C@@H](N)C2)c2ccc(F)cc2n1,13
7,Cc1cccc(-c2cccc(CC3(C(=O)O)CCOCC3)c2)c1,13.5
8,CN1CCN(Cc2cn3c(n2)CN(Cc2ccc(F)cc2)CC3)CC1,-17.7
9,N[C@@H]1CC[C@H](C(=O)NCc2ccc3nonc3c2)C1,0
10,CC(=O)Nc1ncc(S(=O)(=O)Nc2ccc(C)cc2)s1,77.2
11,O=C(Nc1ccccc1Cn1cccn1)N1CCC(N2CCCC2)C1 (centres undefined),5.42
12,Fc1ccc(CN2CCO[C@H]3[C@H](OCC4CCCC4)CC[C@@H]32)cc1,66.8
13,CN(Cc1cnn(C)c1)C(=O)NCc1ccc2c(c1)OCCO2,-26.85
14,Cn1cccc1C(=O)N1CCC2(CC1)CN(c1ccsc1)C(=O)CO2,71.9
15,CCN1CCCC1CNCc1cc2cc(OC)ccc2[nH]c1=O (centres undefined),72.2
16,O=C([C@H]1COC[C@H]2CN(CC3CCCC3)C[C@H]21)N1CCOCC1,11.3
17,NC(=O)CN1CC[C@@]2(O)CCCC[C@H]2[C@@H]1c1ccc2c(c1)OCO2,17.6
18,Cn1ccc(C(=O)NC2CCC23CCN(Cc2cccnc2)CC3)c1 (centres undefined),23.5
19,CC(=O)Nc1ncc(S(=O)(=O)N2CCCC(C)C2)s1 (centres undefined),40.2
20,Cc1cccc(-c2cc(-c3c(C)nn(CCO)c3C)c(C#N)c(N)n2)c1,-13.2
21,Cc1ccoc1C(=O)N1Cc2c(CN3CCCCC3)nn(C)c2C1,3.69
22,CCCOC(=O)N1CCCC2(CCN(Cc3cccc(C#N)c3)C2)C1 (centres undefined),2.7
23,CC(Cn1cccn1)NC(=O)CCc1nc(C(C)(C)C)no1 (centres undefined),10.6
